Here are results for 46 compounds from ChEMBL document CHEMBL3433997, “St. Jude Leishmania screening dataset” (2016).

Format in all cases: functional
In assay [1] the target is Solute carrier family 2, facilitated glucose transporter member 1 (Homo sapiens) (UniProt P11166). Briefly: ST_JUDE_LEISH: Cytotoxicity at 2uM final concentration against transgenic Leishmania Mexicana promastigotes LmGLUT1 that are glucose transport deficient and complemented with the human glucose transporter GLUT1. Activity is measured by DNA content using SYBR green in vitro.
Solute carrier family 2, facilitated glucose transporter member 1 (Homo sapiens), sequence (P11166 whole entry): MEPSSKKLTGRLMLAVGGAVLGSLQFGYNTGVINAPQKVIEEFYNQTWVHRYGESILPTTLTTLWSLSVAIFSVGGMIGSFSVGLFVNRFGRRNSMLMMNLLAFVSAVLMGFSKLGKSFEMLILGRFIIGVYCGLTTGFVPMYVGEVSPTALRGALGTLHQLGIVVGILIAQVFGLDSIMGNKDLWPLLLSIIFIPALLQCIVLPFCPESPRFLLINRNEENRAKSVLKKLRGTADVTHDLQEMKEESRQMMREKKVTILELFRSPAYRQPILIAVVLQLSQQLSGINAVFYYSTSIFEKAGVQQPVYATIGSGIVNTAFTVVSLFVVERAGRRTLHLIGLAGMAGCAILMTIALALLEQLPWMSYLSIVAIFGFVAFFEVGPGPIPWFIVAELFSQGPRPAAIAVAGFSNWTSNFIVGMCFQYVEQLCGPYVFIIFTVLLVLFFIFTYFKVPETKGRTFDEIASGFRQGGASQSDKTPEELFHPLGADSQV

In assay [2] the target is Hexose transporter 1 (Plasmodium falciparum) (UniProt O97467). Briefly: ST_JUDE_LEISH: Cytotoxicity at 2uM final concentration against transgenic Leishmania Mexicana promastigotes LmPfHT that are glucose transport deficient and complemented with the Plasmodium falciparum hexose transporter. Activity is measured by DNA content using SYBR green in vitro.
In assay [3] the target is Glucose transporter (Leishmania mexicana) (UniProt O61059). Briefly: ST_JUDE_LEISH: Cytotoxicity at 2uM final concentration against transgenic Leishmania Mexicana promastigotes LmGT2 that are glucose transport deficient and complemented with the L. Mexicana glucose transporter 2. Activity is measured by DNA content using SYBR green in vitro.

As a reminder, the inhibition is the drop in the measured response relative to a control, in per cent. Regarding `CN1CCC(N2CCC(Oc3cccc(C(=O)NCCCC4CCCC4)c3)CC2)CC1`, the inhibition in assay [1] was 10.9%; in assay [2], 10.4%; in assay [3], 10.3%.

As for `O=C(Nc1cccc(CN2CCN(Cc3cccc(O)c3)CC2)c1)c1cc2ccccc2s1`, the inhibition in assay [1] was determined as 3.62%; in assay [2], 3.45%; in assay [3] it was 3.74%.

Regarding `Cc1cc(F)ccc1Nc1nc(N(C)c2ccccc2)c2cc(OCCCN(C)C)ccc2n1`, the results for the inhibition in assay [1], in assay [2] and in assay [3] were 2.53%, 3.15% and 4.25%, respectively.

Regarding `O=C(NCCN1CCCC1)c1cccc(-c2ccc(-c3nc4ccccc4[nH]3)s2)c1`, the inhibition in assay [1] worked out at 3.42%; in assay [2], 1.36%; in assay [3], 4.63%.

For the compound `c1cc(CN2CCCCC2)cc(-c2csc(-c3nc4ccccc4[nH]3)c2)c1`, the inhibition stood at 5.65% in assay [1], 4.57% in assay [2] and 2.67% in assay [3].

As to `O=C(C=Cc1ccc(-c2ccccc2)cc1)N1CCC(CCN2CCC(c3c[nH]c4ccccc34)CC2)CC1`, the inhibition was 2.14% in assay [1], 9.22% in assay [2] and -1.2% in assay [3].

Consider `Cc1ccc(C(O)CNc2ccnc(Nc3cccc(-c4csc(C)n4)c3)n2)cc1` (stereo not drawn), for which the inhibition in assay [1] is -0.56%; in assay [2] it was -1.05%; in assay [3], -1.54%.

Consider `Fc1c(CNCC2CCN(CC3CCCCC3)CC2)cccc1C(F)(F)F`, for which the inhibition worked out at 4.53% in assay [1], 3.93% in assay [2] and 5% in assay [3].

In the case of `C/C=C/COc1ccc(-c2c(C)[nH]c(C)c(Cl)c2=O)cc1`, the inhibition in assay [1] came out at 4.66%; in assay [2], 6.53%; in assay [3] it was 4.16%.

Regarding `O=C1OC(c2ccccc2)(c2ccccc2)CN1CC1CCN(Cc2ccc(O)c(Cl)c2)CC1`, the inhibition in assay [1] was determined as 70%; in assay [2], 70.4%; in assay [3], 32.2%.

As to `Cc1ccc(CN2CCC(Oc3cccc(NC(=O)c4ccc(C(F)(F)F)cc4)c3)CC2)cc1`, the inhibition worked out at 5.11% in assay [1], 0.79% in assay [2] and 3.6% in assay [3].

As for `CCCN(CCC)C(=O)c1cc(C(=O)N[C@@H](Cc2ccccc2)[C@H](O)CNCc2cccc(C(F)(F)F)c2)cc(N2CCCCS2(=O)=O)c1`, the inhibition in assay [1] is -1.33%; in assay [2], -0.49%; in assay [3], -0.16%.

Consider `Cc1[nH]c(C)c(-c2ccc(-c3ccccc3F)nc2)c(=O)c1Br`, for which the inhibition in assay [1] came to 2.19%; in assay [2], 4.24%; in assay [3], 1.41%.

`CCCNCc1ccc(-c2ccc(CN(Cc3cnc(C)cn3)C(=O)/C=C/c3ccccc3C)cc2)nc1`: the inhibition was determined as 2.17% in assay [1], 0.74% in assay [2] and 0.97% in assay [3].

With `CC(Nc1ncc(-c2ccsc2)c(-c2nccs2)n1)c1ccc2c(c1)OCCO2` (stereo not drawn), the values for the inhibition in assay [1], in assay [2] and in assay [3] were 5.89%, 5.47% and 7.42%, respectively.

Turning to `COc1cc(NC(=O)c2ccc(-c3ccc(C(C)=O)cc3)s2)ccc1OCCN1CCCC1`, the inhibition in assay [1] was 0.3%; in assay [2] it was -0.14%; in assay [3], 1.4%.

Turning to `CC(=O)c1ccc(NC(=O)Nc2ccc(N(C)c3ccnc(Nc4cccc(CS(C)(=O)=O)c4)n3)cc2)cc1`, the inhibition in assay [1] was -0.18%; in assay [2], 0.54%; in assay [3], 4.04%.

For the compound `Cc1nc2nc(N)nc(N)c2c(C)c1Cc1ccccc1Cl`, the results for the inhibition in assay [1], in assay [2] and in assay [3] were 9.22%, 12.6% and 7.89%, respectively.

With `CCN(CC)CCN(Cc1ccc(-c2ccc(C(F)(F)F)cc2)cc1)C(=O)Cn1c(CCc2ccc(F)c(F)c2F)nc(=O)c2cccnc21`, the values for the inhibition in assay [1], in assay [2] and in assay [3] were 0.59%, 0.44% and -0.8%, respectively.

Consider `O=C(Nc1ccc(-c2nc3ccccc3[nH]2)cc1)c1cccc(S(=O)(=O)N2CCOCC2)c1`, for which the results for the inhibition in assay [1], in assay [2] and in assay [3] were 4.9%, 5.13% and 4.05%, respectively.

Regarding `O=C(/C=C/c1ccccc1Cl)Nc1ccc(Br)c(OCCN2CCCCC2)c1`, the inhibition in assay [1] was 2.43%; in assay [2], 2.16%; in assay [3], -0.1%.

For `Clc1ccc(-c2ccc(C=NNc3nc(=Nc4ccccc4)[nH]c(=Nc4ccccc4)[nH]3)o2)cc1Cl`, the inhibition in assay [1] is -3.26%; in assay [2] it was -1.12%; in assay [3] it was 7.88%.

As to `Cc1ccc2c(=O)cc(CCc3cccc(F)c3F)n(CC(=O)N(Cc3ccc(-c4ccc(C(F)(F)F)cc4)cc3)C3CCN(C)CC3)c2n1`, the inhibition worked out at 2% in assay [1], 0.92% in assay [2] and 1.01% in assay [3].

Turning to `CCN(CC)CCCOC(=O)c1ccc2c(c1)-c1ccc(C(=O)OCCCN(CC)CC)c3cccc-2c13`, the inhibition in assay [1] worked out at 6.8%; in assay [2] it was 3.93%; in assay [3] it was 4.24%.

For the compound `Cc1cc(C(=O)Nc2ccc(C)c(-c3nc(N(C(=O)c4ccc(F)c(C)c4)C4CCNCC4)nc4c3ccc(=O)n4-c3c(F)cccc3F)c2)ccc1F`, the results for the inhibition in assay [1], in assay [2] and in assay [3] were 1.66%, 0.07% and 0.59%, respectively.

Consider `O=C(O[C@@H]1CN[C@H](C#Cc2cc3c(Nc4ccc5c(cnn5Cc5ccccc5)c4)ncnc3s2)C1)N1CCCC1`, for which the results for the inhibition in assay [1], in assay [2] and in assay [3] were -0.49%, 0.25% and -0.78%, respectively.

For `O=C(NCCNc1ccnc(Nc2ccc(F)cc2)n1)Nc1ccccc1F`, the inhibition in assay [1] is 2.71%; in assay [2], 1.86%; in assay [3], -2.84%.

Turning to `O=C(Cn1c(CCc2cccc(F)c2F)nc(=O)c2ccccc21)N(Cc1ccc(-c2ccc(C(F)(F)F)cc2)cc1)C1CCN(C2CCSCC2)CC1`, the inhibition is 1.28% in assay [1], -2.32% in assay [2] and 3.92% in assay [3].

In the case of `Cc1cccc(CN2CCCN(Cc3ccc(C(=O)Nc4ccc(C(C)(C)C)cc4)cc3)CC2)c1`, the inhibition in assay [1] is 1.47%; in assay [2] it was 1.6%; in assay [3] it was -0.38%.

Take `CCCCn1c(Sc2ccc(C#N)c([N+](=O)[O-])c2)nnc1-c1cc(OC)cc(OC)c1`: the inhibition was determined as 0.5% in assay [1], 3.21% in assay [2] and 0.45% in assay [3].

With `Cc1cccc2nc(O)c([N+](=O)[O-])c(O)c12`, the inhibition in assay [1] was found to be 2.09%; in assay [2], 1.72%; in assay [3], 2.14%.

In the case of `CCCCCOc1ccc(C(O)C(CCC(CN2CCCCCC2)C(O)c2ccc(OCCCCC)cc2)CN2CCCCCC2)cc1` (stereo not drawn), the inhibition is 3.22% in assay [1], 2.73% in assay [2] and 1.43% in assay [3].

On to `CN(C)c1ccc(CN2CCC(NC(=O)c3ccc(-c4cccc(F)c4)s3)CC2)cc1`, for which the inhibition in assay [1] amounted to 4.53%; in assay [2], 5.36%; in assay [3] it was 1.82%.

With `c1ccc(Oc2ccc(Nc3ccnc4cc(-c5ccc(CN6CCCCC6)o5)ccc34)cc2)nc1`, the inhibition in assay [1] was -2.19%; in assay [2], -1.27%; in assay [3] it was 0.73%.

Take `Cc1cc2nc(-c3cc(-c4cccc(NS(C)(=O)=O)c4)cnc3N)[nH]c2cc1C`: the inhibition in assay [1] was 1.13%; in assay [2], 0.27%; in assay [3], 0.05%.

Consider `CC(C)CNC(=O)c1cncc(-c2ccc(CN(C)C3CCN(C)CC3)cc2)c1`, for which the inhibition in assay [1] came to 4.89%; in assay [2], 5.48%; in assay [3], 1.87%.

In the case of `CC(C)n1ncc2c(C(=O)N3CCCc4ccccc43)cc(-c3ccccc3)nc21`, the figures for the inhibition in assay [1], in assay [2] and in assay [3] were 4.46%, 2.95% and 3.97%, respectively.

As for `Cc1ccc(Nc2nc(C)cc(Nc3cccc(C#N)c3)n2)cc1`, the inhibition in assay [1] stood at 42.3%; in assay [2] it was 65.8%; in assay [3], 16.3%.

As to `Cc1ccc(N2C(N)=NC(N)=NC2(C)C)cc1Cl`, the inhibition in assay [1] was 11.4%; in assay [2], 8.8%; in assay [3], 8.05%.

Take `c1ccc(-c2ccc3c(Nc4ccc5[nH]ccc5c4)ccnc3c2)nc1`: the inhibition in assay [1] is -1.13%; in assay [2], 0.56%; in assay [3] it was -0.96%.

On to `FC(F)(F)c1ccc(NC(=S)N2CCC(CCN3CCC(c4c[nH]c5ccccc45)CC3)CC2)cc1`, for which the inhibition in assay [1] worked out at 5.27%; in assay [2], 3.8%; in assay [3] it was 5.31%.

In the case of `CCOC(=O)c1ccc(-c2cnoc2-c2cc(CC)c(OC)cc2O)o1`, the inhibition was -0.08% in assay [1], 1.08% in assay [2] and 1.38% in assay [3].

On to `COc1ccc2nccc([C@@H](O)CN3CCC(NCc4cc5ccccc5[nH]4)CC3)c2n1`, for which the inhibition in assay [1] was determined as 46%; in assay [2] it was 59.2%; in assay [3], 62.5%.

Consider `Cc1ccc(F)c(OCC2CCN(c3ncc(C(=O)NC4CC4)cc3Cl)CC2)c1`, for which the inhibition in assay [1] is -1.14%; in assay [2] it was 2.1%; in assay [3], 1.1%.

On to `CC(C)CNCc1cccc(-c2cccc(CN(CCCN3CCN(C)CC3)C(=O)NC3CCCCC3)c2)c1`, for which the inhibition in assay [1] was 0.8%; in assay [2], 0.99%; in assay [3], -0.56%.

For the compound `CN1CCCC1CCNC(=O)[C@H](CC1CCCCC1)NC(=O)c1ccc(O)c(-c2ccc(Cl)c(Cl)c2)c1` (stereo partly drawn), the inhibition amounted to 8.26% in assay [1], 10.3% in assay [2] and 6.63% in assay [3].
